Source: PubChem BioAssay (EPA / NIEHS)
Activity calls are given as the source filed them. Rule for the calls: active = hit-call score of the fitted dose curve at least 0.9, where 1 is the maximum; inactive = score below 0.9.

Assays:
[1] = ATG_CRE_CIS: Attagene CIS-FACTORIAL HepG2 Assay for human cAMP Responsive Element (CRE) binding protein 3 (AID 2282926); details: HepG2 CRE cis-reporter, Attagene multiplexed mRNA; actives raise or lower the signal
Procedure, shortened: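 Capillary electrophoresis of 6-FAM-labelled, HpaI-digested PCR products quantified reporter transcripts. These came from HepG2 transiently transfected with cis-element reporters and exposed to test chemicals for 24 hours, with DMSO defining baseline activity.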

[2] = biological target: CCAAT/enhancer-binding protein beta (Homo sapiens) (UniProt P17676); assay: ATG_C_EBP_CIS: Attagene CIS-FACTORIAL HepG2 Assay for human CCAAT/Enhancer Binding Protein (C/EBP) beta (AID 2282927); details: HepG2 Attagene cis-factorial transcription factor reporter; actives raise or lower the signal
CCAAT/enhancer-binding protein beta (Homo sapiens), sequence (P17676 whole entry, looked up): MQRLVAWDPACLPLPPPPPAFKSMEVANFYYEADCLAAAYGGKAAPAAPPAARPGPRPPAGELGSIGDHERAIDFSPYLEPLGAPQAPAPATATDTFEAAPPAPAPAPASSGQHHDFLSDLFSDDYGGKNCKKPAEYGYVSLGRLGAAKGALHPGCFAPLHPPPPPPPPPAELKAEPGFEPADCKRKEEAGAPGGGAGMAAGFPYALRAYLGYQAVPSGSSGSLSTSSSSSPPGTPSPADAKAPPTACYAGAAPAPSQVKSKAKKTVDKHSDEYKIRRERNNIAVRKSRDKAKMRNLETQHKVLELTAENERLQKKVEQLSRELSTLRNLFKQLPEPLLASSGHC
Procedure, shortened: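 Following a 24 h incubation with test chemical, transfected HepG2 cells yielded RNA whose reporter transcripts were quantified by RT-PCR and fluorescent capillary electrophoresis, with DMSO serving as baseline for bidirectional fitting.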

[3] = ATG_CMV_CIS: Attagene CIS-FACTORIAL HepG2 Assay for human CMV (Internal Marker) (AID 2282928); details: HepG2 CMV promoter reporter, transcription factor profiling; actives raise or lower the signal;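 note: endpoint acts as a background internal control marker rather than a target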
Procedure, shortened: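 Fluorescence intensity of RT-PCR-derived reporter fragments, resolved by capillary electrophoresis, gives the signal. HepG2 liver cells bearing transfected cis-element reporters were treated 24 h; activity in either direction was fit relative to DMSO-treated controls.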

[4] = ATG_DR4_LXR_CIS: Attagene CIS-FACTORIAL HepG2 Assay for human Liver X Receptor (LXR), DR4 submotif (AID 2282929); details: HepG2 Attagene DR4 cis-reporter, mRNA transcription; actives raise or lower the signal
Procedure, shortened: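 DR4 cis-reporter in HepG2, 24 h exposure. Detection: RT-PCR, 6-FAM labelling, CE fragment analysis. Endpoint fitted bidirectionally, DMSO = baseline.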

[5] = biological target: Aryl hydrocarbon receptor (Homo sapiens) (UniProt P35869); assay: ATG_Ahr_CIS: Attagene CIS-FACTORIAL HepG2 Assay for human Aryl Hydrocarbon Receptor (Ahr) (AID 2282930); details: HepG2 AhR cis-factorial reporter transcription; actives raise or lower the signal
Aryl hydrocarbon receptor (Homo sapiens), sequence (P35869 whole entry, looked up): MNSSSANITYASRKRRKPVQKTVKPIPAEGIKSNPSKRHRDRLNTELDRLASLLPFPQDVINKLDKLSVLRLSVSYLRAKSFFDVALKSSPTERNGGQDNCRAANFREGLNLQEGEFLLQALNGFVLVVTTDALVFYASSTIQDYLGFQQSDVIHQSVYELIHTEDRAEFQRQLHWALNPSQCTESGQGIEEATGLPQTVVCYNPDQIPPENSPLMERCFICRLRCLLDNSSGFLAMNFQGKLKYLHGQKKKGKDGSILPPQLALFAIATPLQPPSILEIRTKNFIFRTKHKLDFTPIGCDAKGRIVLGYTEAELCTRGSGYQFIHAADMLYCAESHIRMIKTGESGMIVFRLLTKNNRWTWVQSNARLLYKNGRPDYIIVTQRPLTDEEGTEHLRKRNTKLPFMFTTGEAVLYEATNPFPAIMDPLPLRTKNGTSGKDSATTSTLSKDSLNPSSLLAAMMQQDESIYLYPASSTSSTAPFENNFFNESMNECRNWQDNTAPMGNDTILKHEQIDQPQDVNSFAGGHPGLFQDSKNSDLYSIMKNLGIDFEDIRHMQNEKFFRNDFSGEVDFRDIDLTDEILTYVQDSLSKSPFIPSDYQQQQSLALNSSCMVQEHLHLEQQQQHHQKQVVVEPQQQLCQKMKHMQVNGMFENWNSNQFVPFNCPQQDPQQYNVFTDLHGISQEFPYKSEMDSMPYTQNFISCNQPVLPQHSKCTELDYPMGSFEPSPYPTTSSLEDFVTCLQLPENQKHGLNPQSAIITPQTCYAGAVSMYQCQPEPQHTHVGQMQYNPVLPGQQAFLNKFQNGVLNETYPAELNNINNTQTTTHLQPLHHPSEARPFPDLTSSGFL
Procedure, shortened: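 Values derive from bidirectional fitting against DMSO negative control. Underlying signal: cis-element reporter mRNA in transiently transfected HepG2, harvested 24 h post-dose and measured by RT-PCR plus capillary electrophoresis.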

[6] = ATG_AP_1_CIS: Attagene CIS-FACTORIAL HepG2 Assay for human Activator Protein 1 (AP-1) (AID 2282931); details: HepG2 Attagene cis-factorial AP-1 reporter mRNA; actives raise or lower the signal
Procedure, shortened: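 Cis-regulated reporter units transiently expressed in HepG2 report endogenous transcription-factor activity. Signal: reporter mRNA at 24 h, via RT-PCR and fluorescent capillary electrophoresis. Endpoint derived by bidirectional fitting, DMSO as negative control.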

[7] = ATG_AP_2_CIS: Attagene CIS-FACTORIAL HepG2 Assay for human Activator Protein 2 (AP-2) (AID 2282932); details: HepG2 AP-2 cis-reporter, Attagene transcription factor profiling; actives raise or lower the signal
Procedure, shortened: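 Cells (HepG2) transfected with promoter-driven reporter constructs, treated 24 h. Total RNA reverse-transcribed, reporter cDNA PCR-amplified, FAM-labelled by primer extension, digested, resolved by capillary electrophoresis. Activity fitted both directions versus DMSO.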

[8] = ATG_BRE_CIS: Attagene CIS-FACTORIAL HepG2 Assay for human Bone Morphogenetic Protein (BMP) Response Element (BRE) (AID 2282933); details: HepG2 BMP response element reporter, Attagene transcription factor profiling; actives raise or lower the signal
Procedure, shortened: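 Read-out: reporter mRNA induction quantified by RT-PCR and capillary electrophoresis after 24 h chemical exposure of transfected HepG2 cells. Endogenous factor activity on the BMP response element; gain or loss fitted against DMSO baseline.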

[9] = biological target: Retinoic acid receptor alpha (Homo sapiens) (UniProt P10276); assay: ATG_DR5_RAR_CIS: Attagene CIS-FACTORIAL HepG2 Assay for human Retinoic Acid Receptor Alpha (RARE), DR5 submotif (AID 2282934); details: HepG2 Attagene cis-factorial RARE DR5 reporter, mRNA; actives raise or lower the signal;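 for AC50: reporter responds to endogenous RAR alpha beta and gamma in HepG2 not RARA alone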
Retinoic acid receptor alpha (Homo sapiens), sequence (P10276 whole entry, looked up): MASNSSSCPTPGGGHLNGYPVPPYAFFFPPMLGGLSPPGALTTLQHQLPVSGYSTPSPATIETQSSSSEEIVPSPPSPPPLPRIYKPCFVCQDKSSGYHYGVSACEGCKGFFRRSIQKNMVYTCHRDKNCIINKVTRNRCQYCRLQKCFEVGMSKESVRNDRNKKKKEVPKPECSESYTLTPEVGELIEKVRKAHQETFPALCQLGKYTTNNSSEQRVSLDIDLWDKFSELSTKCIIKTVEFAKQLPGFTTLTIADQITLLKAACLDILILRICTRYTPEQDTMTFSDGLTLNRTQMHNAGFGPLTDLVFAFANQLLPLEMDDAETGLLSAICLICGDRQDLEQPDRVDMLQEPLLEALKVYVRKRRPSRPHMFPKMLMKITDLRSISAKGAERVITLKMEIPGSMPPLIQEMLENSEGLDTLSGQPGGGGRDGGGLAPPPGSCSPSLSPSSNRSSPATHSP
Procedure, shortened: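 Endpoint fitted in both directions relative to DMSO as negative control. It reflects DR5 cis-element reporter mRNA induction in transiently transfected HepG2 cells, measured 24 h after dosing through RT-PCR and fluorescent capillary electrophoresis.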

[10] = biological target: Transcription factor E2F1 (Homo sapiens) (UniProt Q01094); assay: ATG_E2F_CIS: Attagene CIS-FACTORIAL HepG2 Assay for human E2F Transcription Factor 1 (AID 2282935); details: HepG2 Attagene cis-reporter, E2F reporter RNA transcripts; actives raise or lower the signal
Transcription factor E2F1 (Homo sapiens), sequence (Q01094 whole entry, looked up): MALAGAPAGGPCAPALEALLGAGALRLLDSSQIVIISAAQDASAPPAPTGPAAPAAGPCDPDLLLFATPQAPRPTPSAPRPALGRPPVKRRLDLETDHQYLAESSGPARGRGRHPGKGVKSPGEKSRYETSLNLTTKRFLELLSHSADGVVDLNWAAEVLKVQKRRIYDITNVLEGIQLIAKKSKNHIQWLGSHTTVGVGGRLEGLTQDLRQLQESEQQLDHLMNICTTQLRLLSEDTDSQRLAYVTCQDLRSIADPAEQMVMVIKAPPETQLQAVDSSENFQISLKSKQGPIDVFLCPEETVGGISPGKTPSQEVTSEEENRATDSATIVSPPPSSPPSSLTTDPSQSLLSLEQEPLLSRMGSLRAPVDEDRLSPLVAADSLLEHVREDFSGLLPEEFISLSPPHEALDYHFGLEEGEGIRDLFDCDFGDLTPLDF
Procedure, shortened: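 First, HepG2 cells were transfected with reporter transcription units. Next, they were dosed for 24 h. Then RNA was isolated, converted to cDNA, PCR-amplified, FAM-labeled, HpaI-digested and analyzed by capillary electrophoresis.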

Measured: AC50

O=c1cc(-c2ccccc2)oc2ccccc12
active: [3] 27.7 µM | [5] 7.62 µM | [7] 26.3 µM | [8] 133 µM
not listed: [10]
inactive: all other assays above

O=C1C=CC(=O)O1
inactive: all assays above

CC(=O)OCCC1CCCCC1
not listed: [10]
inactive: all other assays above

C=C1[C@H]2CC[C@@H]3[C@H]2C(C)(C)CCC[C@]13C
active: [3] 100 µM
inactive: all other assays above

CC(C)c1ccc2c(C(C)C)cc(C(C)C)c(S(=O)(=O)O)c2c1
inactive: all assays above

CCCCCCCCCCC=CC#N
active: [3] 100 µM | [4] 100 µM | [6] 111 µM
inactive: all other assays above

C[Si](C)(C)O[Si](O)(O)O
not listed: [10]
inactive: all other assays above

CCCCCCCCCCCCCCCCCC#N
not listed: [10]
inactive: all other assays above

CN1C(=O)N(C)C(O)C1O (stereo not drawn)
not listed: [9] | [10]
inactive: all other assays above

CCOC(=O)CC(C(C)=O)C(C)=O
inactive: all assays above

CC(C)c1ccc(C=O)cc1
inactive: all assays above

CC(C)C1=CC2=CC[C@@H]3[C@](C)(CCC[C@@]3(C)C(=O)O)[C@H]2CC1
active: [3] 135 µM | [4] 3.7 µM | [5] 31.6 µM | [6] 149 µM
not listed: [10]
inactive: all other assays above

CC(=O)CC(N)=O
not listed: [10]
inactive: all other assays above

CC(=O)NS(=O)(=O)c1ccc(N)cc1
not listed: [10]
inactive: all other assays above

Cc1ccc(C2OC[C@@H]3OC(c4ccc(C)cc4)O[C@H]([C@H](O)CO)[C@@H]3O2)cc1 (stereo partly drawn)
active: [6] 142 µM
not listed: [10]
inactive: all other assays above

C1=Cc2ccccc2C1
active: [5] 5.55 µM
not listed: [10]
inactive: all other assays above

O=c1cc[nH]c(=S)[nH]1
not listed: [10]
inactive: all other assays above

C=C(C)c1cccc(C(C)(C)N=C=O)c1
active: [5] 100 µM
not listed: [10]
inactive: all other assays above

C=C(C)[C@@H]1CCC2=CCC[C@@H](C)[C@]2(C)C1
active: [3] 67 µM | [6] 100 µM
not listed: [10]
inactive: all other assays above

CCCCCCCCCCOS(=O)(=O)O
active: [4] 67 µM | [9] 61.3 µM
inactive: all other assays above

CC=CC(F)(F)C(F)(F)C(F)(F)F
inactive: all assays above

CC(C)=CCCC(C)C=O (stereo not drawn)
not listed: [10]
inactive: all other assays above

CC(C)(c1cc(Br)c(OCCO)c(Br)c1)c1cc(Br)c(OCCO)c(Br)c1
inactive: [5] | [8]
active: [1] 38.7 µM | [2] 45.3 µM | [3] 36.7 µM | [4] 15.6 µM | [6] 36.6 µM | [7] 10.5 µM | [9] 0.22 µM

CCCCCCCCCCCCCCCC[n+]1ccccc1
inactive: [5] | [8] | [10]
active: [1] 0.873 µM | [2] 0.852 µM | [3] 33.4 µM | [4] 8.64 µM | [6] 20.4 µM | [7] 21 µM | [9] 7.8 µM

CCCCCCCCCCOC(C)=O
not listed: [10]
inactive: all other assays above
